{"source": "PubChem BioAssay (NCATS)", "note": "Results filed as inconclusive are left out. A number with no mark means an inactive call. Active and inactive are the calls of the source. Calls follow the shape of the dose curve; as a rule, active = well fitted cell-killing curve with a large enough effect; inconclusive = small, poorly fitted or top-dose-only effect, or effect the other way; inactive = no such curve, though single readings can be large or run the other way. Potency is read from the fitted curve at half-maximal effect."}
{"assay": "Quantitative High-Throughput drug screen in 47 multiple myeloma cell lines against the NCATS MIPE library collection: XG1_PLB cell viability assay (AID 1919866); also: nearly all actives have a fitted effect of over 35% in size", "conditions": "CellTiter-Glo ATP, 48 h; series mostly up to 45.8 µM; viability: at the top concentration", "excerpt": "PI: Beverly A. Mock Ph.D.\nLaboratory of Cancer Biology and Genetics,\nCenter for Cancer Research, National Cancer Institute,\nNational Institute of Health, Bethesda, Maryland\nDrug resistance and disease progression are common in multiple myeloma (MM) patients, underscoring the need for new therapeutic combinations. […] We hypothesized that effective combinations would reduce MYC expression and enhance p16 activity. […] These preclinical data identify potentially useful drug combinations for evaluation in drug-resistant MM and reveal potential mechanisms of combined drug sensitivity.\nDescribed herein is the primary MIPE qHTS used to cherrypick compounds. Validated compounds were then further tested for potential synergistic activiy.\n[1] Peat TJ, Gaikwad SM, Dubois W, Gyabaah-Kessie N, Zhang S, Gorjifard S, Phyo Z, Andres M, Hughitt VK, Simpson RM, Miller MA, Girvin AT, Taylor A, Williams D, D'Antonio N, Zhang Y, Rajagopalan A, Flietner E, Wilson K, Zhang X, Shinn P, Klumpp-Thomas C, McKnight C, Itkin Z, Chen L, Kazandijian D, Zhang J, Michalowski AM, Simmons JK, Keats J, Thomas CJ, Mock BA. Drug combinations identified by high-throughput screening promote cell cycle transition and upregulate Smad pathways in myeloma. Cancer Lett. 2023 Aug 1;568:216284. doi: 10.1016/j.canlet.2023.216284. Epub 2023 Jun 24. PMID: 37356470; PMCID: PMC10408729.\nSEQUENCE No. (e.g., 1, 2, 3, etc.); […] (e.g., Cells, Incubation, Reagent, etc.); VALUE and DESCRIPTION.\n1; Cells; 5 uL; white, solid bottom 1536-well Greiner assay plate.\n2; Compounds; 23 nL; Kalypsis pin tool (Wako USA) equipped with a 1536-well pin head to transfer to the assay plates.\n3; Incubation; 48 hours; 37C incubation.\n4; Reagent;5uL; CellTiter Glo (Promega).\n5; Detector; 425V; Luminescence; Viewlux PerkinElmer.\nNOTES (numbers refer to Sequence numbers above)\n1. The cell-based screening methods employed in this study were like those previously published. Briefly, the corresponding myeloma cell lines were screened in 1,536-well plates with 500 cells, 5-uL per well for inhibition of cell viability (assessed by measuring ATP levels with CellTiterGlo).\n2. NCATS MIPE 4.0 library of approved and investigational drugs were added using the Kalypsis pin tool. Wells treated with DMSO only for 100% viability and media only for 0% viability were used as controls.\n3. The assay plates were covered and incubated for 48 hours in a 37C, 5% CO2 incubator with controlled humidity.\n4. After 48 hours, CellTilter-GloTM luminescent substrate mix (Promega) reagent was added to the assay plate and plates we incubated for 5 min at room temperature.\n5. Signal was measured as median relative luminescence units on a ViewLux (PerkinElmer) multiplate reader.\n[1] Heske CM, Davis MI, Baumgart JT, Wilson K, Gormally MV, Chen L, Zhang X, Ceribelli M, Duveau DY, Guha R, Ferrer M, Arnaldez FI, Ji J, Tran HL, Zhang Y, Mendoza A, Helman LJ, Thomas CJ. Matrix Screen Identifies Synergistic Combination of PARP Inhibitors and Nicotinamide Phosphoribosyltransferase (NAMPT) Inhibitors in Ewing Sarcoma. Clin Cancer Res. 2017 Dec 1;23(23):7301-7311. doi: 10.1158/1078-0432.CCR-17-1121. Epub 2017 Sep 12. PMID: 28899971; PMCID: PMC6636827.", "units": {"viability": "%"}}
{"smiles": "O=C1NC(=O)C(=Cc2cccc(C(F)(F)F)c2)S1", "Potency": "16.6 µM (active)"}
{"smiles": "CCOC1OC(=O)C[C@H]1NC(=O)[C@@H]1CCCN1C(=O)[C@@H](NC(=O)c1ccc(N)c(Cl)c1)C(C)(C)C", "note": "(stereo not given in full)", "viability": 111}
{"smiles": "O=C1C[C@@H](c2ccc(O)cc2)Oc2cc(O)cc(O)c21", "viability": 114}
{"smiles": "CCn1cc(C(=O)O)c(=O)c2ccc(C)nc21", "viability": 93.3}
{"smiles": "C=C1C(=O)[C@@]23C(CC[C@@H]1[C@H]2O)[C@@]12CO[C@]3(O)[C@@H](O)[C@@H]1C(C)(C)CC[C@@H]2O", "note": "(stereo not given in full)", "Potency": "2.96 µM (active)"}
{"smiles": "Cc1nc(N)sc1-c1ccnc(Nc2ccc(N3CCOCC3)cc2)n1", "Potency": "2.64 µM (active)"}
{"smiles": "Cc1ccn(-c2ccc(-c3ncco3)cc2)c(=O)c1-c1ccc2nc(N)ncc2c1", "Potency": "3.72 µM (active)"}
{"smiles": "CNC(=O)c1ccc2cc(C3(O)CCn4cncc43)ccc2c1", "note": "(stereo not given)", "viability": 95}
{"smiles": "NS(=O)(=O)c1cccc2c1C(=O)c1cccc(O)c1C2=O", "Potency": "0.264 µM (active)"}
{"smiles": "NC(=O)c1cccc2[nH]c(-c3ccc([C@H]4CCCN4)cc3F)nc12", "Potency": "8.33 µM (active)"}
{"smiles": "CO[C@H]1C=CO[C@@]2(C)Oc3c(C)c(O)c4c(O)c(c5c(c4c3C2=O)NC2(CCN(CC(C)C)CC2)N=5)=NC(=O)C(C)=CC=C[C@H](C)[C@H](O)[C@@H](C)[C@@H](O)[C@@H](C)[C@H](OC(C)=O)[C@H]1C", "Potency": "20.9 µM (active)"}
{"smiles": "O=C1c2ccccc2-[n+]2ccc3c([nH]c4ccccc43)c21", "Potency": "1.05 µM (active)"}
{"smiles": "O=C1C(Cl)=C(NCCN2CCOCC2)C(=O)c2ncccc21", "Potency": "6.62 µM (active)"}
{"smiles": "COc1cc2ncnc(Nc3ccc(F)c(Cl)c3)c2cc1OCCCN1CCOCC1", "Potency": "3.03 µM (active)"}
{"smiles": "CC(C)(C(=O)NCC(F)(F)C(F)(F)F)C(=O)N[C@@H]1C(=O)Nc2ccccc2-c2ccccc21", "Potency": "10.5 µM (active)"}
{"smiles": "O=c1[nH]cnc2c1ncn2[C@H]1CC[C@@H](CO)O1", "viability": 125}
{"smiles": "CCOC(=O)O[C@]1(C(=O)OCCl)CC[C@@H]2[C@H]3CCC4=CC(=O)C=C[C@]4(C)[C@@H]3[C@@H](O)C[C@@]21C", "viability": 111}
{"smiles": "COc1ccc(Cc2ccc(NC(N)=O)cc2)cc1-c1cccc(Cl)c1", "viability": 120}
{"smiles": "NC1CCC(Nc2nc(Nc3ccc(C(=O)N4CCCCC4)cc3)c3ncn(-c4cccc(F)c4)c3n2)CC1", "note": "(stereo not given)", "viability": 104}
{"smiles": "Cc1ccc(F)c(NC(=O)Nc2ccc(-c3cccc4[nH]nc(N)c34)cc2)c1", "Potency": "16.6 µM (active)"}
{"smiles": "C[C@]12CC[C@@H]3c4ccc(O)cc4CC[C@H]3[C@H]1C[C@@H](O)[C@H]2O", "viability": 89.7}
{"smiles": "CC=CC(=O)N(CC)c1ccccc1C", "Potency": "26.4 µM (active)"}
{"smiles": "CC(=O)N(C)C1(c2ccccc2)CCN(CCC[C@]2(c3ccc(Cl)c(Cl)c3)CCCN(C(=O)c3ccccc3)C2)CC1", "Potency": "14.8 µM (active)"}
{"smiles": "CS(=O)(=O)N(Cc1ccco1)CC(O)Cn1c2ccccc2c2ccccc21", "note": "(stereo not given)", "Potency": "20.9 µM (active)"}
{"smiles": "COc1ccc2c(Oc3ccc(NC(=O)c4c(C)n(CC(C)(C)O)n(-c5ccccc5)c4=O)cc3F)ccnc2c1", "Potency": "14.8 µM (active)"}
{"smiles": "Cc1ccc(C(=O)Nc2cccc(C(F)(F)F)c2)cc1Nc1nc(-c2cccnc2)nc2c1cnn2C", "Potency": "10.5 µM (active)"}
{"smiles": "Cc1ccc(/C=N/NC(=O)c2ccccc2Oc2ccccc2)o1", "Potency": "11.8 µM (active)"}
{"smiles": "Clc1ccc(C(c2ccc(Cl)cc2)n2cc[n+](CC(OCc3ccc(Cl)cc3Cl)c3ccc(Cl)cc3Cl)c2)cc1", "note": "(stereo not given)", "Potency": "8.33 µM (active)"}
{"smiles": "O=C(O)c1c(Cl)c(Cl)c(Cl)c(Cl)c1-c1c2cc(I)c(=O)c(I)c-2oc2c(I)c(O)c(I)cc12", "Potency": "5.9 µM (active)"}
{"smiles": "NC[C@@H]1O[C@@H](O[C@H]2[C@@H](O)[C@H](O[C@@H]3[C@@H](O)[C@@H](N)C[C@H](N)[C@H]3O[C@H]3O[C@H](CN)[C@@H](O)[C@@H](O)[C@H]3N)O[C@H]2CO)[C@H](N)[C@@H](O)[C@@H]1O", "viability": 115}
{"smiles": "COc1ccc2c3c1OC1C[C@@H](O)C=C[C@@]31CCN(C)C2", "note": "(stereo not given in full)", "Potency": "5.9 µM (active)"}
{"smiles": "CCOc1ccc(Nc2nc(-c3c(C)nc4ccccn34)cs2)cc1", "viability": 37.3}
{"smiles": "CN1CCN(CCOc2cc(OC3CCOCC3)c3c(Nc4c(Cl)ccc5c4OCO5)ncnc3c2)CC1", "Potency": "18.7 µM (active)"}
{"smiles": "O=C(Nc1cc(Cl)cc2c1[nH]c1cnccc12)c1cccnc1", "Potency": "5.26 µM (active)"}
{"smiles": "O=C(CCc1ccc(O)cc1)c1c(O)cc(O)cc1O[C@@H]1O[C@H](CO)[C@H](O)[C@H](O)[C@H]1O", "viability": 88.7}
{"smiles": "CN(C)Cc1ccc(-c2nc3cccc4c3n2CCNC4=O)cc1", "Potency": "20.9 µM (active)"}
{"smiles": "Nc1ncnc2ccccc12", "Potency": "7.43 µM (active)"}
{"smiles": "O=c1cc(N2CCOCC2)oc2c(-c3cccc4c3sc3ccccc34)cccc12", "Potency": "6.62 µM (active)"}
{"smiles": "Cc1ccccc1C(C(=O)NC1CCCCC1)N(C(=O)Cn1ccnc1C)c1cccc(F)c1", "note": "(stereo not given)", "viability": 91.1}
{"smiles": "C=CCc1ccc(O)c(-c2ccc(O)c(CC=C)c2)c1", "Potency": "18.7 µM (active)"}
